Consider 36 compounds from PubChem BioAssay (Tox21).

Records with an inconclusive call do not appear. Where a call stands in place of a potency, no number is given. The source made the active and inactive calls. Unless noted, calls follow the shape of the full dose curve.
Potency is read from the fitted curve at half-maximal effect.

Beta-2 adrenergic receptor (Homo sapiens), sequence (P07550 whole entry, looked up): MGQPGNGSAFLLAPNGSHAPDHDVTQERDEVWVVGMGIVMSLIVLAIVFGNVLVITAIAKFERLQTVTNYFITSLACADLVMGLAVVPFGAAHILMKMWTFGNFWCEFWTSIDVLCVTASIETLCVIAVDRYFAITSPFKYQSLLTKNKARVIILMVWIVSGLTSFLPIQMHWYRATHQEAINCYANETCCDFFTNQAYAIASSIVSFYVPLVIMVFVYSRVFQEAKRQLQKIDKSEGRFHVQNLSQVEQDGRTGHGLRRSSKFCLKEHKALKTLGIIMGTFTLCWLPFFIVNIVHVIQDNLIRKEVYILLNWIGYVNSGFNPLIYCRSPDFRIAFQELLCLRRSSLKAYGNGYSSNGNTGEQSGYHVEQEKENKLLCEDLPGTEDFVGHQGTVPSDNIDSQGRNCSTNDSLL

One assay deals with Beta-2 adrenergic receptor (Homo sapiens) (UniProt P07550). The experiment in a line: Adrenergic beta2 receptor (ADRB2) small molecule agonists, cell-based qHTS assay (AID 1963593). Particulars: CHO-ADRB2 cells, cAMP HTRF, 30 min; series mostly up to 92.4 µM. The method in brief:
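CHO cells stably over-expressing ADRB2 were plated overnight at 37C, then dosed with compounds plus a stimulation mix containing 100uM IBMX and 25uM Ro-20-1724 for 0.5hr at room temperature. cAMP was measured by HTRF competition, 1hr.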
For the compound `CCCCCCCCP(=O)(O)O`, the Potency entry was “inactive”.

As for `COc1ccc(CN2CCNCC2)c(OC)c1OC`, the Potency entry was “inactive”.

Take `CC(Cc1ccccc1)N(C)Cc1ccco1` (stereo not given): the Potency entry is “inactive”.

For `ClCC(Cl)Cl`, the Potency entry is “inactive”.

As for `CC1NCCOC1c1ccccc1` (stereo not given), the Potency entry is “inactive”.

`O=C(Cl)c1ccc(Cl)cc1`: the Potency entry was “inactive”.

For the compound `COc1ccc(C(=O)N2CCCC2=O)cc1`, the Potency result was “inactive”.

For the compound `C=CCC1([C@H](C)CCC)C(=O)NC(=O)NC1=O`, the Potency entry is “inactive”.

For the compound `ClC(Cl)=C(Cl)Cl`, the Potency entry is “inactive”.

As to `CCN(C(C)=O)c1cccc(-c2ccnc3c(C#N)cnn23)c1`, the Potency entry is “inactive”.

Regarding `CCCN1CCC[C@@H]2Cc3[nH]ncc3C[C@H]21`, the Potency entry was “inactive”.

For the compound `BrCCCCBr`, the Potency entry was “inactive”.

In the case of `O=c1[nH]oc2c1CCNC2`, the Potency entry is “inactive”.

Consider `O=C1OC(CCN2CCCCC2)OC1(c1ccccc1)c1ccccc1` (stereo not given), for which the Potency result was “inactive”.

Take `CC(C(O)c1ccccc1)N(C)C/C=C/c1ccccc1` (stereo not given): the Potency entry is “inactive”.

For the compound `CNC(C)Cc1ccccc1OC` (stereo not given), the Potency entry is “inactive”.

Take `CC(C)NCC(O)c1ccccc1Cl` (stereo not given): the Potency was 668 nM (active).

As to `ClCc1cccc(Cl)c1`, the Potency entry is “inactive”.

Consider `CC(C)[C@H](C(=O)OC(C#N)c1cccc(Oc2ccccc2)c1)c1ccc(OC(F)F)cc1` (stereo not given in full), for which the Potency result is “inactive”.

The target in the next assay is D(2) dopamine receptor (Homo sapiens) (UniProt P14416). The experiment in a line: Dopamine D2 receptor (DRD2) small molecule agonists, cell-based qHTS assay (AID 1963594). Also: nearly all actives have a fitted effect of over 35% in size. The note with it: HEK293-DRD2 cAMP HTRF, agonist mode, 30 min; series mostly up to 92.4 µM. In outline: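 cAMP accumulation in DRD2-HEK293 cells measured by HTRF after 1 h detection; compounds added 10 min before NKH477 (200nM […]) forskolin-analogue stimulation, 30 min at room temperature, with Ro20-1724 present at 0.1 mM final.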
D(2) dopamine receptor (Homo sapiens), sequence (P14416 whole entry, looked up): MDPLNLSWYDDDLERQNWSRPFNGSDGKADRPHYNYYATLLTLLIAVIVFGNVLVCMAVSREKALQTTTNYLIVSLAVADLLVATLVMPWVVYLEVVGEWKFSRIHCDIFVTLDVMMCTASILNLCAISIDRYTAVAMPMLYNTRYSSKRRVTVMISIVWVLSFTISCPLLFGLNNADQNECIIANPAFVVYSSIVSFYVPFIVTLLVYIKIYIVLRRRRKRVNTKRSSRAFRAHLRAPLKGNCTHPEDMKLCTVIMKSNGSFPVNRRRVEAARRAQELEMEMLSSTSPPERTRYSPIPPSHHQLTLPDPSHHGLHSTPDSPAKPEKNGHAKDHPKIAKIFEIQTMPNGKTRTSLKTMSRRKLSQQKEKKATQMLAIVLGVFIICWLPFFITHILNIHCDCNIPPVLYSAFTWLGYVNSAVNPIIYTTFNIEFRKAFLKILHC
For `CCCCCCCCP(=O)(O)O`, the Potency result is “inactive”.

Take `c1ccc2c(c1)CCNC2`: the Potency entry was “inactive”.

Regarding `C[C@]12Cc3nonc3C[C@@H]1CC[C@@H]1[C@@H]2CC[C@@]2(C)[C@H]1CC[C@]2(C)O`, the Potency result is “inactive”.

On to `N#Cc1c(Cl)cccc1Cl`, for which the Potency entry is “inactive”.

For the compound `COc1ccc(CN2CCNCC2)c(OC)c1OC`, the Potency result was “inactive”.

In the case of `CC(Cc1ccccc1)N(C)Cc1ccco1` (stereo not given), the Potency result is “inactive”.

Consider `ClCC(Cl)Cl`, for which the Potency result is “inactive”.

On to `CC1NCCOC1c1ccccc1` (stereo not given), for which the Potency was 14100 nM (active).

For `O=C(Cc1ccccc1)OCCc1ccccc1`, the Potency result is “inactive”.

Turning to `O=C(Cl)c1ccc(Cl)cc1`, the Potency result is “inactive”.

`COc1ccc(C(=O)N2CCCC2=O)cc1`: the Potency result was “inactive”.

Take `C=CCC1([C@H](C)CCC)C(=O)NC(=O)NC1=O`: the Potency result was “inactive”.

As for `ClC(Cl)=C(Cl)Cl`, the Potency entry is “inactive”.

Turning to `CCN(C(C)=O)c1cccc(-c2ccnc3c(C#N)cnn23)c1`, the Potency entry was “inactive”.

Regarding `BrCCCCBr`, the Potency entry is “inactive”.

Consider `O=c1[nH]oc2c1CCNC2`, for which the Potency entry is “inactive”.

Regarding `O=C1OC(CCN2CCCCC2)OC1(c1ccccc1)c1ccccc1` (stereo not given), the Potency result is “inactive”.

In the case of `N[C@@H](Cc1ccc(Oc2cc(I)c(O)c(I)c2)c(I)c1)C(=O)O`, the Potency entry is “inactive”.

`[Cl][Sn]([Cl])([Cl])[Cl]`: the Potency entry is “inactive”.

Regarding `O=C(CCCN1CCC(n2c(=O)[nH]c3ccccc32)CC1)c1ccc(F)cc1`, the Potency entry was “inactive”.

Consider `COc1cc(CC#N)cc(OC)c1OC`, for which the Potency entry is “inactive”.

As to `CC(C(O)c1ccccc1)N(C)C/C=C/c1ccccc1` (stereo not given), the Potency result was “inactive”.

In the case of `CC(Cl)(Cl)Cl`, the Potency entry is “inactive”.

As for `CCOC(=O)CC(=O)CCl`, the Potency entry was “inactive”.

Regarding `CNC(C)Cc1ccccc1OC` (stereo not given), the Potency result was “inactive”.

On to `CC(C)NCC(O)c1ccccc1Cl` (stereo not given), for which the Potency result was “inactive”.

Turning to `CCN(CC)CCOC(=O)C(C)(c1ccccc1)c1ccccc1`, the Potency entry was “inactive”.

On to `CC(C)[C@H](C(=O)OC(C#N)c1cccc(Oc2ccccc2)c1)c1ccc(OC(F)F)cc1` (stereo not given in full), for which the Potency entry was “inactive”.

Another assay shares this target. The experiment in a line: Dopamine D2 receptor (DRD2) small molecule antagonists, cell-based qHTS assay (AID 1963595; active = well fitted inhibition curve with a large enough effect in the signal ratio in the repeat runs, with a control signal flat; the % refers to the signal ratio). The note with it: HEK293-DRD2 cAMP HTRF antagonist mode; series mostly up to 92.4 µM. The method in brief:
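HTRF cAMP read-out at 665 and 620 nm emission (340 nm excitation). Antagonist mode: compounds were tested against 12 nM quinpirole in DRD2-HEK293 cells, with 200 nM NKH477 raising cAMP and 0.1 mM Ro20-1724 blocking its breakdown.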
Consider `CCCCCCCCP(=O)(O)O`, for which the Potency result is “inactive”.

In the case of `c1ccc2c(c1)CCNC2`, the Potency result is “inactive”.

Regarding `C[C@]12Cc3nonc3C[C@@H]1CC[C@@H]1[C@@H]2CC[C@@]2(C)[C@H]1CC[C@]2(C)O`, the Potency entry was “inactive”.

Consider `Nc1cc(Cl)ccc1Cl`, for which the Potency result is “inactive”.

`COc1ccc(CN2CCNCC2)c(OC)c1OC`: the Potency result was “inactive”.

As to `CC(Cc1ccccc1)N(C)Cc1ccco1` (stereo not given), the Potency entry is “inactive”.

Turning to `ClCC(Cl)Cl`, the Potency entry is “inactive”.

For `CC1NCCOC1c1ccccc1` (stereo not given), the Potency entry is “inactive”.

Regarding `O=C(Cc1ccccc1)OCCc1ccccc1`, the Potency entry was “inactive”.

With `O=C(Cl)c1ccc(Cl)cc1`, the Potency entry is “inactive”.

As to `COc1ccc(C(=O)N2CCCC2=O)cc1`, the Potency entry is “inactive”.

As for `ClCCCN1CCN(c2cccc(Cl)c2)CC1`, the Potency entry is “inactive”.

With `C=CCC1([C@H](C)CCC)C(=O)NC(=O)NC1=O`, the Potency entry was “inactive”.

Turning to `ClC(Cl)=C(Cl)Cl`, the Potency entry is “inactive”.

As to `CCN(C(C)=O)c1cccc(-c2ccnc3c(C#N)cnn23)c1`, the Potency entry is “inactive”.

With `CC#Cc1cc(C)nc(Nc2ccccc2)n1`, the Potency result is “inactive”.

With `BrCCCCBr`, the Potency result was “inactive”.

As to `O=c1[nH]oc2c1CCNC2`, the Potency entry was “inactive”.

As for `O=C1OC(CCN2CCCCC2)OC1(c1ccccc1)c1ccccc1` (stereo not given), the Potency entry was “inactive”.

Turning to `N[C@@H](Cc1ccc(Oc2cc(I)c(O)c(I)c2)c(I)c1)C(=O)O`, the Potency result is “inactive”.

Turning to `[Cl][Sn]([Cl])([Cl])[Cl]`, the Potency result is “inactive”.

Take `O=[N+]([O-])c1ccc(CCl)cc1`: the Potency result was “inactive”.

As for `O=C(CCCN1CCC(n2c(=O)[nH]c3ccccc32)CC1)c1ccc(F)cc1`, the Potency is 42.2 nM (active).

Take `COc1cc(CC#N)cc(OC)c1OC`: the Potency result is “inactive”.

Regarding `CC(C)NCC(O)c1ccc([N+](=O)[O-])cc1` (stereo not given), the Potency entry is “inactive”.

In the case of `CC(C(O)c1ccccc1)N(C)C/C=C/c1ccccc1` (stereo not given), the Potency result was “inactive”.

As for `CC(Cl)(Cl)Cl`, the Potency entry is “inactive”.

On to `CCOC(=O)CC(=O)CCl`, for which the Potency result is “inactive”.

With `CNC(C)Cc1ccccc1OC` (stereo not given), the Potency entry is “inactive”.

Consider `CC(C)NCC(O)c1ccccc1Cl` (stereo not given), for which the Potency entry is “inactive”.

Take `CCN(CC)CCOC(=O)C(C)(c1ccccc1)c1ccccc1`: the Potency result was “inactive”.

As for `CC1=C2C[C@H]3[C@@H](CC=C4C[C@@H](O)CC[C@@]43C)[C@@H]2CC[C@]12O[C@@H]1C[C@H](C)CN[C@H]1[C@H]2C`, the Potency result was “inactive”.

In the case of `CC(C)[C@H](C(=O)OC(C#N)c1cccc(Oc2ccccc2)c1)c1ccc(OC(F)F)cc1` (stereo not given in full), the Potency entry is “inactive”.
